Data reported in the supplement of paper PMC10849652.
Targets with a hit are over-represented here; the source holds about 7,900 in all. About 0.6% of all pairs of compound and target were hits. A number with no mark means an inactive call.

What was measured:
Assay in all cases: log2 fold change, soluble protein after heating vs DMSO (PISA); higher = thermal stabilisation; K562 cells, 10 uM, 30 min; active = over 0.2 and 3.5 SD of the protein, either way, in both replicates (recomputed)
[1] = compound: CC[C@@H]1C(=O)N(C)c2cnc(Nc3ccc(C(=O)NC4CCN(C)CC4)cc3OC)nc2N1C1CCCC1
Outline: (§1)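 Aliquots of K562 cells (2×10^6 cells/mL) treated with 10 μM compound for 30 min were heated for 3 min over 48°C-58°C. After pooling and extraction in PBS with 0.5% NP-40 at 4°C, soluble protein from a 21,000xg, 90 min spin was quantified by TMTpro 16plex LC-MS/MS with channel sums equalised. Thermal stability is expressed against control samples, from duplicates, as a log2 fold change.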

volasertib = compound: CC[C@@H]1C(=O)N(C)c2cnc(Nc3ccc(C(=O)N[C@H]4CC[C@H](N5CCN(CC6CC6)CC5)CC4)cc3OC)nc2N1C(C)C [volasertib]
Outline: as §1

[2] = compound: CC[C@H](C)N1C=C(C2=C(C=C(C=C21)C3=CN=C(C=C3)N4CCNCC4)C(=O)NCC5=C(C=C(NC5=O)C)C)C
Outline: as §1

epoxomicin = compound: CC[C@H](C)[C@@H](C(=O)N[C@@H]([C@@H](C)O)C(=O)N[C@@H](CC(C)C)C(=O)[C@]1(CO1)C)NC(=O)[C@H]([C@@H](C)CC)N(C)C(=O)C [epoxomicin]
Outline: as §1

[3] = compound: CCn1c(C(=O)N(C2CC2)C2CC2)cc2c3c(ncn3C)c(Nc3cc(C)n(C)n3)nc21
Outline: as §1

[4] = compound: CCn1cc(-c2ccnc3[nH]c(-c4cccc(CN(C)C)c4)cc23)c(-c2ccc(NC(=O)N(C)C)cc2)n1
Outline: as §1

[5] = compound: CN(C)CC(=O)Nc1ccc2[nH]c(=O)c3ccccc3c2c1
Outline: as §1

rosiglitazone = compound: CN(CCOC1=CC=C(C=C1)C[C@H]2C(=O)NC(=O)S2)C3=CC=CC=N3 (racemic) [rosiglitazone]
Outline: as §1

[6] = compound: CN1C2=C(C3=C1C(=O)N(N=C3)CC4=CC(=CC=C4)N)SC(=C2)S(=O)C
Outline: as §1

[7] = compound: CN1CCC(CNc2ccc3ncc(-c4cccc(OC(F)(F)F)c4)n3n2)CC1
Outline: as §1

saracatinib = compound: CN1CCN(CCOc2cc(OC3CCOCC3)c3c(Nc4c(Cl)ccc5c4OCO5)ncnc3c2)CC1 [saracatinib]
Outline: as §1

sotrastaurin = compound: CN1CCN(c2nc(C3=C(c4c[nH]c5ccccc45)C(=O)NC3=O)c3ccccc3n2)CC1 [sotrastaurin]
Outline: as §1

alvocidib = compound: CN1CC[C@H](c2c(O)cc(O)c3c(=O)cc(-c4ccccc4Cl)oc23)[C@H](O)C1 [alvocidib]
Outline: as §1

Tubastatin A = compound: CN1CCc2c(c3ccccc3n2Cc2ccc(C(=O)NO)cc2)C1 [Tubastatin A]
Outline: as §1

[8] = compound: CNC(=O)C1=CC=CC=C1NC2=NC(=NC=C2Cl)NC3=C(C=C(C=C3)N4CCOCC4)OC
Outline: as §1

defactinib = compound: CNC(=O)c1ccc(Nc2ncc(C(F)(F)F)c(NCc3nccnc3N(C)S(C)(=O)=O)n2)cc1 [defactinib]
Outline: as §1

rucaparib = compound: CNCc1ccc(-c2[nH]c3cc(F)cc4c3c2CCNC4=O)cc1 [rucaparib]
Outline: as §1

[9] = compound: CNc1nc(-c2ccc3c(N)n[nH]c3c2)cc(N2C[C@@H](C(=O)NC3CCCCC3)CC[C@H]2C)n1
Outline: as §1

encorafenib = compound: COC(=O)N[C@@H](C)CNc1nccc(-c2cn(C(C)C)nc2-c2cc(Cl)cc(NS(C)(=O)=O)c2F)n1 [encorafenib]
Outline: as §1

[10] = compound: COC(=O)[C@H](CCSC)NC(=O)C1=C(C=C(C=C1)NC[C@H](CS)N)C2=CC=CC=C2
Outline: as §1

Chain of UniProt Q969Z0 (Q969Z0 whole entry, looked up): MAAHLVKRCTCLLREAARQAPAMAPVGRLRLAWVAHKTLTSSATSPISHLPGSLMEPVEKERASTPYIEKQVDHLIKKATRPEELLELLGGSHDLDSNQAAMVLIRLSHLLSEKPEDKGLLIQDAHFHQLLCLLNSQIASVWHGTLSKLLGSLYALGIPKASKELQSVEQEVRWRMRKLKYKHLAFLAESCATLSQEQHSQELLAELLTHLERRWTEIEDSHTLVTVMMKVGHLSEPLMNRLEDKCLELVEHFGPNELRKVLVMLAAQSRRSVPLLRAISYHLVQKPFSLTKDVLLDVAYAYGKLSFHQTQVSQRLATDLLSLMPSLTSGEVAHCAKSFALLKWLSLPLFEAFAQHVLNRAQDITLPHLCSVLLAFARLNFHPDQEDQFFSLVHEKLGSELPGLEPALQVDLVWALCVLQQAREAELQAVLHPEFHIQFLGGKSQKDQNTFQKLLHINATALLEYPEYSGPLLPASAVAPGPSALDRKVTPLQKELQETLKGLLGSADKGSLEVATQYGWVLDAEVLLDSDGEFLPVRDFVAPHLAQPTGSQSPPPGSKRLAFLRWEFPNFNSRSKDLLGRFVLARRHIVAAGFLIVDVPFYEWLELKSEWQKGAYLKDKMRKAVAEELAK
Chain of UniProt Q8WU79 (Q8WU79 whole entry, looked up): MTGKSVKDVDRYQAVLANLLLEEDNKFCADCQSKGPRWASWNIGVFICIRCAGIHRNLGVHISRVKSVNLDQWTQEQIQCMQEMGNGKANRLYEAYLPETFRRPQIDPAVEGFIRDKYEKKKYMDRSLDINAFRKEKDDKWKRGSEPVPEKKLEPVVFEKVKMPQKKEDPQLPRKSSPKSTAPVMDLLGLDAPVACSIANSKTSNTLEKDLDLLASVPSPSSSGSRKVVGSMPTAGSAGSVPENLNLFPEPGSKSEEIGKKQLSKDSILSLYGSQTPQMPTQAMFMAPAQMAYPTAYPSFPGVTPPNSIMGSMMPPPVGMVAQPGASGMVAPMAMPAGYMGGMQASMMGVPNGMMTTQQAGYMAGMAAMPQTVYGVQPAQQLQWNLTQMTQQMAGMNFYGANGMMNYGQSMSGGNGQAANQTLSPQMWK
Chain of UniProt Q4KMP7 (Q4KMP7 whole entry, looked up): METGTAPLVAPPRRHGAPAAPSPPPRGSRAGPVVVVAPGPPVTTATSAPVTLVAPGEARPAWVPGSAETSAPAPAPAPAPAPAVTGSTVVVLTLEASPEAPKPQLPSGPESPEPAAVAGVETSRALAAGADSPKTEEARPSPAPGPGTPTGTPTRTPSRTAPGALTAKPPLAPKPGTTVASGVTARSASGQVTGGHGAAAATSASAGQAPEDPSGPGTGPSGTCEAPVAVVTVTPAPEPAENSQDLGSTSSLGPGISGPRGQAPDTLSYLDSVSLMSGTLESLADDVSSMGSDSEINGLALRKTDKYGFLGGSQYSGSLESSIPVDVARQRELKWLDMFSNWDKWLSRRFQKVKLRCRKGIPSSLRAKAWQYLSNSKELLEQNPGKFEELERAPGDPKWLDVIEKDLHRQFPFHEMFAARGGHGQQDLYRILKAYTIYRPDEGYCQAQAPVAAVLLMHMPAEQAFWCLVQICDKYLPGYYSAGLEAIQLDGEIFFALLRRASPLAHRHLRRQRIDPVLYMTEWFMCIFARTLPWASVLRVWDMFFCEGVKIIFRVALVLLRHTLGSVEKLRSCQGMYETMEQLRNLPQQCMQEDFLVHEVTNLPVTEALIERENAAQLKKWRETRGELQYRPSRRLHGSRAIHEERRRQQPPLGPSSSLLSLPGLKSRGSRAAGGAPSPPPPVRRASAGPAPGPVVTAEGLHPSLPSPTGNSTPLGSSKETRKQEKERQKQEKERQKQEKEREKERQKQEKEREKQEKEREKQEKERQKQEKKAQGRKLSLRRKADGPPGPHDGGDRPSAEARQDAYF
Chain of UniProt Q9BW92 (Q9BW92 whole entry, looked up): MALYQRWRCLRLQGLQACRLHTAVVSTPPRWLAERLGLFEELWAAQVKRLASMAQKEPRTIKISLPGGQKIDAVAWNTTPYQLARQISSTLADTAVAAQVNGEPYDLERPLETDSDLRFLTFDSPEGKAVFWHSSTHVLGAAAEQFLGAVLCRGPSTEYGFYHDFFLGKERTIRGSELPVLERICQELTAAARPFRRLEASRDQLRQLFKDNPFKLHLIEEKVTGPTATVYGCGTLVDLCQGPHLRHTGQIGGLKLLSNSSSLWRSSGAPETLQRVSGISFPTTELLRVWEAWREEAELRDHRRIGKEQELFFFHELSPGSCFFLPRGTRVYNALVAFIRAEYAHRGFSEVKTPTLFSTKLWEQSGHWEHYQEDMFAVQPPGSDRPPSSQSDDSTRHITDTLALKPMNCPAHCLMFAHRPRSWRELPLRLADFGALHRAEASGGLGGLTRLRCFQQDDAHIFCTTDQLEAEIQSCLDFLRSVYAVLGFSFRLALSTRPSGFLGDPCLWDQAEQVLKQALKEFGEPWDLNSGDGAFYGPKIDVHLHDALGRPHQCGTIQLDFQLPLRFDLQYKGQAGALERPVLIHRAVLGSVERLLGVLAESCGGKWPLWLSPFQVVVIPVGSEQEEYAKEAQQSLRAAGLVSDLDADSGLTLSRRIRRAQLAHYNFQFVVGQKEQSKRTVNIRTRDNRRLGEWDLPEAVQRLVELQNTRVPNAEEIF
Chain of UniProt Q13596 (Q13596 whole entry, looked up): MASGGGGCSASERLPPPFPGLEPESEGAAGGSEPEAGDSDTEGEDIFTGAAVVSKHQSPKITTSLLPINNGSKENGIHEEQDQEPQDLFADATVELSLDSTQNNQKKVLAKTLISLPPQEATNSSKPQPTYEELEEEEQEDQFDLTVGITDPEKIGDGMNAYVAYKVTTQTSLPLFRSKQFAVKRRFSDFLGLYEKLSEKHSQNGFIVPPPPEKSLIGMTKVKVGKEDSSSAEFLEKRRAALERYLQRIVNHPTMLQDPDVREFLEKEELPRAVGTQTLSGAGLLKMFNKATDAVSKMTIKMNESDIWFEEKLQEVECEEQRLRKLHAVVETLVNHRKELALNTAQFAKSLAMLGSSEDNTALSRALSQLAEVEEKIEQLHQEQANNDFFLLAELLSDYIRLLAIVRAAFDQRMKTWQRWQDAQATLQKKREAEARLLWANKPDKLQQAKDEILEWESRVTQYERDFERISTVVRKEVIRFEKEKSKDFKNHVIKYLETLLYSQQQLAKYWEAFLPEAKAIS
Chain of UniProt Q08170 (Q08170 whole entry, looked up): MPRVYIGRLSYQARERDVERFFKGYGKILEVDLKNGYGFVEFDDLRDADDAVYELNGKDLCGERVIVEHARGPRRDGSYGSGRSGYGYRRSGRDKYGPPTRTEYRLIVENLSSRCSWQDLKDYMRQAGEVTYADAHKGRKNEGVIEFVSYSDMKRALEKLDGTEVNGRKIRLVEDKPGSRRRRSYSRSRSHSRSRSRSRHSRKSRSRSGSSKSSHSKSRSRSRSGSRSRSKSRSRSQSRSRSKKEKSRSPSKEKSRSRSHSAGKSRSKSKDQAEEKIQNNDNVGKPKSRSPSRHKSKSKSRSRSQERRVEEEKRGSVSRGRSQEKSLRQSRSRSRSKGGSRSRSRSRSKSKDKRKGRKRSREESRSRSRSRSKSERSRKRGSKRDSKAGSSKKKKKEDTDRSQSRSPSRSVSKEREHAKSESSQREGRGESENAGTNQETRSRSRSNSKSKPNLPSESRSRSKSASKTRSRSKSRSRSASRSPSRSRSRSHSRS
Chain of UniProt Q9NZD8 (Q9NZD8 whole entry, looked up): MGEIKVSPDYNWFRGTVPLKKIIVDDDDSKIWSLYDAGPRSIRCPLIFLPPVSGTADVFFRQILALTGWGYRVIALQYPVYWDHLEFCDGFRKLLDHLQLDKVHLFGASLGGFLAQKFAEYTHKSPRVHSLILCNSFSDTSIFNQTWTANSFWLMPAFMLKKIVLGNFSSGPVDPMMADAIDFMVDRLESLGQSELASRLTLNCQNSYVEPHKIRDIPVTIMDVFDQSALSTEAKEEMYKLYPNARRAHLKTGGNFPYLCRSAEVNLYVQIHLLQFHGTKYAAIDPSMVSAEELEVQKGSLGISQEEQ
Chain of UniProt Q9H2K8 (Q9H2K8 whole entry, looked up): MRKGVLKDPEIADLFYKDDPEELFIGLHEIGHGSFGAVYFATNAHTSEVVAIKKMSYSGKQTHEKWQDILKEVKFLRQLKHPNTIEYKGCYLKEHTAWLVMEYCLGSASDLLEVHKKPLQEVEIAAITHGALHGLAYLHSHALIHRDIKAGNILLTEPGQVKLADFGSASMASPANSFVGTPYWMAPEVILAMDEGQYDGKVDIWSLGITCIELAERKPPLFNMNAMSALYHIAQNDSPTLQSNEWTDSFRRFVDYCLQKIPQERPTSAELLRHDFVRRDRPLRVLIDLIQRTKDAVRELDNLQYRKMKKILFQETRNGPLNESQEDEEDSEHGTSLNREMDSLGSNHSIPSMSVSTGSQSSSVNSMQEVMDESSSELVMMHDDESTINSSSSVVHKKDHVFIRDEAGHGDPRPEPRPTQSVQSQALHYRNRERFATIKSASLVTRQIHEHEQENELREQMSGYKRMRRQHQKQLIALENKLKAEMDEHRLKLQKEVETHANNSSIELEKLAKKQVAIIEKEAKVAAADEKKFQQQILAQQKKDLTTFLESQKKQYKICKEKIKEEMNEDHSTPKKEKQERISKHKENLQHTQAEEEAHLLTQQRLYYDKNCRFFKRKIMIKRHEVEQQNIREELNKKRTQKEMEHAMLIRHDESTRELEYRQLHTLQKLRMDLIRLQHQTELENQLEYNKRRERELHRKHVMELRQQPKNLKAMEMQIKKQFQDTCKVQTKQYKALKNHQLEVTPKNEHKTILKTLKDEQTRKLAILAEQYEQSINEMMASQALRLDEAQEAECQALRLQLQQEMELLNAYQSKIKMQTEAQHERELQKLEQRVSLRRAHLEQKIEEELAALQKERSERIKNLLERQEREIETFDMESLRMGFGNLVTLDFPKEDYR

| Target | log2 fold change [1] | log2 fold change (volasertib) | log2 fold change [2] | log2 fold change (epoxomicin) | log2 fold change [3] | log2 fold change [4] | log2 fold change [5] | log2 fold change (rosiglitazone) | log2 fold change [6] | log2 fold change [7] | log2 fold change (saracatinib) | log2 fold change (sotrastaurin) | log2 fold change (alvocidib) | log2 fold change (Tubastatin A) | log2 fold change [8] | log2 fold change (defactinib) | log2 fold change (rucaparib) | log2 fold change [9] | log2 fold change (encorafenib) | log2 fold change [10] |
| --- | --- | --- | --- | --- | --- | --- | --- | --- | --- | --- | --- | --- | --- | --- | --- | --- | --- | --- | --- | --- |
| STRN (UniProt O43815) | -0.031 | -0.031 | 0.026 | 0.046 | 0.007 | -0.046 | 0.02 | 0.003 | -0.031 | 0.073 | 0.022 | 0.026 | -0.097 | 0.013 | -0.007 | -0.076 | -0.007 | -0.026 | 0.017 | -0.017 |
| SNX1 (UniProt Q13596) | -0.135 | -0.113 | 0.096 | 0.037 | -0.096 | -0.107 | 0.003 | 0.079 | -0.029 | -0.605 (active) | 0.006 | -0.006 | -0.084 | -0.021 | -0.112 | -0.036 | -0.023 | 0.028 | 0.024 | -0.026 |
| TARS2 (UniProt Q9BW92) | -0.017 | -0.128 | 0.012 | 0.02 | 0.009 | -0.002 | -0.019 | 0.018 | -0.055 | -0.069 | -0.004 | -0.049 | -0.041 | -0.357 (active) | 0.03 | -0.033 | 0.009 | -0.098 | 0.015 | 0.039 |
| SQSTM1 (UniProt Q13501) | -0.09 | -0.204 | 0.021 | -0.056 | 0.041 | -0.112 | 0.042 | 0.012 | 0.043 | -0.022 | -0.038 | -0.073 | -0.149 | -0.022 | -0.024 | -0.074 | -0.021 | -0.048 | 0.012 | 0.051 |
| SPG21 (UniProt Q9NZD8) | -0.082 | -0.615 (active) | 0.065 | 0.315 (active) | -0.013 | 0.037 | 0.018 | 0.123 | -0.098 | -0.21 | 0.007 | -0.005 | -0.097 | 0.016 | -0.015 | -0.134 | 0.089 | 0.211 | -0.022 | 0.01 |
| SMAP2 (UniProt Q8WU79) | -0.054 | -0.3 (active) | 0.131 | 0.056 | -0.015 | -0.009 | 0.008 | 0.073 | -0.021 | 0.015 | -0.047 | -0.052 | -0.057 | 0.029 | 0.107 | -0.12 | 0.114 | -0.026 | 0.087 | -0.043 |
| TBRG4 (UniProt Q969Z0) | -0.361 | -0.583 | -0.003 | 0.12 | -0.034 | 0.009 | 0.111 | 0.073 | 0.047 | -1.19 (active) | -0.093 | -0.431 | -0.345 | 0.044 | -0.177 | -0.25 | 0.008 | -0.144 | 0.071 | -0.062 |
| SRSF4 (UniProt Q08170) | 0.091 | -0.001 | 0.011 | -0.175 | -0.068 | 0.115 | -0.09 | -0.09 | 0.205 | 0.087 | -0.065 | 0.028 | 0.135 | 0.17 | -0.283 | 0.045 | 0.165 | 0.013 | 0.154 | 0.023 |
| TAOK3 (UniProt Q9H2K8) | -0.005 | -0.083 | 0.058 | 0.007 | 0.007 | -0.019 | 0.059 | 0.001 | -0.067 | -0.059 | -0.002 | -0.089 | -0.062 | 0.042 | -0.031 | -0.109 | -0.013 | 0.019 | 0.052 | -0.044 |
| SLC30A10 (UniProt Q6XR72) | 0 | -0.052 | -0.052 | 0.045 | 0.023 | -0.244 | -0.028 | 0.039 | -0.087 | 0.044 | -0.075 | 0.031 | -0.031 | 0.008 | -0.025 | 0.012 | -0.073 | -0.036 | 0.001 | -0.011 |
| TJP2 isoform 7 (UniProt Q9UDY2) | -0.128 | -0.298 | -0.018 | 0.01 | -0.041 | -0.083 | 0.015 | 0.07 | -0.021 | -0.094 | -0.074 | -0.151 | -0.067 | 0.047 | -0.06 | -0.211 | 0.051 | 0.054 | 0.066 | -0.097 |
| SPECC1 (UniProt Q5M775) | 0.109 | 0.052 | -0.013 | -0.101 | 0.037 | 0.004 | -0.111 | 0.023 | 0.07 | -0.012 | -0.171 | 0.093 | 0.06 | -0.024 | -0.069 | 0 | 0.091 | -0.104 | -0.015 | -0.062 |
| TBC1D10B (UniProt Q4KMP7) | -0.108 | -0.114 | 0.025 | 0.019 | 0.022 | 0.004 | -0.005 | 0.015 | -0.053 | -0.185 | -0.025 | -0.036 | -0.036 | 0.001 | -0.015 | -0.008 | 0.094 | 0.009 | 0.048 | -0.023 |
| SPG11 (UniProt Q96JI7) | 0.155 | -0.294 | 0.017 | -0.085 | 0.019 | 0.141 | -0.216 | -0.045 | 0.367 | -1.24 (active) | -0.281 | 0.055 | 0.28 | 0.012 | -0.156 | 0.151 | 0.046 | 0.119 | -0.094 | 0.069 |
| TIMM29 (UniProt Q9BSF4) | 0.044 | -0.071 | 0.019 | -0.013 | 0.027 | -0.035 | 0 | -0.016 | -0.103 | 0.062 | 0.054 | 0.051 | -0.068 | 0.003 | -0.03 | 0.1 | -0.008 | 0.002 | -0.098 | 0.13 |
